Gal4-VP16 FLuc: counter-screen for ROR gamma inhibitors: Gal4-VP16 reporter; Drosophila S2 Gal4-VP16 UAS-luciferase, luminescence, 20 h; Potency, µM (titrated, usually from 53.6 µM), inactives show at the highest dose activity, negative = inhibition, usual class: inhibitors; 310,000 tested, 3.5% active;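 also: Gal4-VP16 expression switched on by copper sulfate through the metallothionein promoter; % is scaled to controls: 0 for no effect and ±100 for the full control effect; nearly all actives have a fitted effect of over 50% in size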
HEK293 tox: cytotoxicity in counter-screen for GLP-1R inverse agonists | HEK293 cAMP-luciferase reporter cells, luminescence, 24 h | Potency, µM (doses to about 38.3 µM), inactives show top-dose activity change, negative = inhibition, most hits filed as inhibitors | 410,000 tested, 0.13% active | AID 624418;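 also: loss of luciferase light is scored as toxicity; % is scaled to controls: 0 for no effect and ±100 for the full control effect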
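Luminescence readout: signal drop marks cytotoxicity. Plated cells grew 12 h at 37 °C, 5% CO2, received 23 nL compound for 24 h, then got luciferase reagent, read after 12 min at RT.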
RORgamma inh: blocks mouse ROR gamma transcriptional activity. P51450. Drosophila S2 Gal4-RORgamma UAS-luciferase reporter, 20 h. Potency, µM (titrated, usually from 53.6 µM), without a hit: at the top dose activity change, negative = inhibition, actives largely listed as inhibitors. 310,000 tested, 5.4% active. AID 2551; also: % is scaled to controls: 0 for no effect and ±100 for the full control effect; nearly all actives have a fitted effect of over 60% in size
Target sequence (P51450 whole entry, looked up, the tested form may be a part): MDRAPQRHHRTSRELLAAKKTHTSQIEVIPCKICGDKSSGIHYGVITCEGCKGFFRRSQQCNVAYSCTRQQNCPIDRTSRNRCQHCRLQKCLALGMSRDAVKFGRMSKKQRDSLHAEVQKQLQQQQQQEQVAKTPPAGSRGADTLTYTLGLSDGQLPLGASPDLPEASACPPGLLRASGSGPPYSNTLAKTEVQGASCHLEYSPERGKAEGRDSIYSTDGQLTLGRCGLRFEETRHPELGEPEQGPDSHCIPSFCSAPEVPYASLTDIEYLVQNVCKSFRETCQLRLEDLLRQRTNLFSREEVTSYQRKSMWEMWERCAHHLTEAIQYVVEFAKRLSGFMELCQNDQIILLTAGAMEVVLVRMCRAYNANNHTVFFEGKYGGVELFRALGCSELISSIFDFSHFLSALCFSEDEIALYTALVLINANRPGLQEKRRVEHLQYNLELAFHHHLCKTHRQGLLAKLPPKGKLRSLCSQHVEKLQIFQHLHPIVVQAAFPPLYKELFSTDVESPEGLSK
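Using a luciferase readout, inhibitors were identified by reduced reporter activity in Drosophila cells coexpressing a copper-inducible Gal4–ROR gamma fusion and UAS-driven Photinus luciferase, incubated 20 hr after 700 uM copper sulfate.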
GLP-1R inv ag: inverse agonists of human GLP-1 receptor | HEK293 GLP-1R CRE-luciferase, luminescence, 24 h; GLP-1R form is constitutively active | Potency, µM (top dose mostly 38.3 µM), inactives show at the highest dose activity change, negative = inhibition, hits mostly inhibitors | P43220 | 410,000 tested, 1.6% active; also: % is scaled to controls: 0 for no effect and ±100 for the full control effect; nearly all actives have a fitted effect of over 55% in size
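Inverse agonists were sought by their lowering of basal cAMP reporter luciferase output in HEK293 cells stably carrying constitutively active human GLP-1R, after 24 h compound treatment.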
GLP-1R agonist: agonists of human GLP-1 receptor. Potency, µM (doses to about 45.6 µM), without a hit: top-dose activation, actives largely listed as activators. 380,000 tested, 0.007% active. AID 624172. P43220. HEK293 GLP-1R CRE-luciferase, luminescence, 4-6 h; cells express a hypersensitive GLP-1R form; also: % of control where 0% means no effect
The depositor's hits bear a star; ? = inconclusive; nt = not tested or not shown; [ ] = remark or other dose. Compounds with a hit are over-represented: about 5.9% of the library has one in this group of screens. Calls follow the shape of the dose curve; as a rule, active = well fitted curve in the direction sought with a large enough effect; inconclusive = small, poorly fitted or top-dose-only effect, or another doubt; inactive = no such curve, though single readings can be large; an effect the other way counts as inactive or inconclusive. Potency is read from the fitted curve at half-maximal effect.

SMILES	Gal4-VP16 FLuc	HEK293 tox	RORgamma inh	GLP-1R inv ag	GLP-1R agonist
S=C(NCCN1CCOCC1)N/N=C/c1c2ccccc2cc2ccccc12	?	1%	?	?	2%
CCOC(=O)c1ccc(S(=O)(=O)Nc2nc3cc(S(=O)(=O)NC4=NCCCCC4)ccc3s2)cc1	?	-7%	14µM*	13%	0%
Cc1ccc(O)c(/C=N/NC(=O)c2[nH]ncc2Br)c1	1.3µM*	15%	1.3µM*	0%	-7%
C=CCN1C(=O)NC(c2ccccc2)(C(F)(F)F)S/C1=C(\C#N)c1nnc(N2CCOCC2)n1-c1ccccc1 (stereo not drawn)	13µM*	?	5.6µM*	?	-3%
O=C(Cc1cccs1)N/N=C\c1ccc([N+](=O)[O-])s1	?	-22%	?	2%	3%
Cc1ccc2nc(Nc3ccc(C)c(F)c3)c3nncn3c2c1	nt	0%	nt	45%	nt
COc1cc(OC)cc(C(=O)NNC(=O)C(=O)Nc2cc(OC)c(Cl)cc2OC)c1	-2%	2%	7.9µM*	-10%	-8%
CC(C)C(C(=O)Nc1nccs1)c1ccccc1 (stereo not drawn)	?	-8%	11µM*	?	-10%
CC(C)c1cc(C(C)C)c(S(=O)(=O)Nc2cccc3cccnc23)c(C(C)C)c1	-90%	nt	0.05µM*	nt	nt
CCNc1nc(NCC)nc(N(C#N)C(C)C)n1	13%	2%	1%	129%	25%
Cc1cccc(CSCCNC(=S)Nc2ccccc2)c1	5.6µM*	?	5.6µM*	?	0%
CC(C)C[C@H](NC(=O)c1nc[nH]c1C(=O)NCC(=O)OC(C)(C)C)C(=O)OCc1ccccc1	18µM*	-6%	4µM*	?	1%
O=c1c2ccccc2nc(-c2ccccc2)n1O	nt	16%	nt	-8%	-5%
C/C(=N\NC(=O)c1ccc([N+](=O)[O-])cc1)c1c(O)cc(C)oc1=O	?	9%	0.63µM*	2%	4%
COc1ccc(C(=O)N2CCC3(CC2)CN(c2ncccn2)C3)cc1	1%	nt	-16%	nt	nt
Cc1cc(Br)ccc1NC(=O)C1CCN(S(=O)(=O)c2cccc3nsnc23)CC1	nt	4%	nt	-8%	1%
CNC(=S)Nc1cccc(Cl)c1C	?	1%	13µM*	17%	7%
CCC(NC(=O)NC1CCCCC1)c1ccccc1 (stereo not drawn)	10%	3%	?	-12%	-1%
COc1cc(/C=N/Nc2nc(=O)[nH]nc2C)cc(OC)c1O	-14%[10 µM]	-7%	-32%	15%	11%
COc1cnc(-c2ccccn2)nc1Oc1ccccc1Cl	13µM*	11%	2.2µM*	7%	-10%
O=C(O)c1cc(N/N=C/c2ccc3c(c2)OCCO3)ccc1Cl	11µM*	0%	?	?	-37%
COc1ccc(C2(N3CCN(c4cccc(C)c4C)CC3)C(=O)c3ccccc3C2=O)cc1	nt	2%	nt	4%	nt
CCCC[C@H](NC(C)=O)C(=O)N[C@H]1CC(=O)NCCCC[C@@H](C(N)=O)NC(=O)[C@H](Cc2c[nH]c3ccccc23)NC(=O)[C@H](CCCN=C(N)N)NC(=O)[C@@H](Cc2ccccc2)NC(=O)[C@H](Cc2cnc[nH]2)NC1=O	-4%	nt	4%	nt	nt
O=C(N/N=C1\CC(c2ccccc2)Oc2ccccc21)c1cccnc1 (stereo not drawn)	4µM*	8%[0.307 µM]	5.6µM*	-3%[0.307 µM]	0%
COc1cc(OC)c2c(=O)c(O)c(-c3ccc(OC)c(OC)c3)oc2c1	?	nt	2.8µM*	nt	nt
SMILES	Gal4-VP16 FLuc	HEK293 tox	RORgamma inh	GLP-1R inv ag	GLP-1R agonist
CC(=O)N1CCc2cc(CNC(=O)Nc3ccc(Br)c(C)c3)ccc21	nt	2%	nt	7%	nt
COC(=O)N1CCC2(CC1)CN(c1ccccc1)C2	7%	nt	24%	nt	nt
Cc1ccc(-c2nn(C(C)(C)C)c3ncnc(NS(=O)(=O)c4ccc([N+](=O)[O-])cc4)c23)cc1	-22%	-3%	13µM*	?	17%
CCOC(=O)c1ccc(Nc2ncnc3ccccc23)cc1	3%	-15%	?	-28%	-2%
Cc1nc2cncnc2n(C2CC2)c1=O	8%	nt	-20%	nt	nt
O=C(/C=C/c1ccccc1Cl)c1cccnc1	?	?	?	-29%	-32%
CC(=O)c1ccc(OCc2ccc(Oc3c(Cl)cccc3[N+](=O)[O-])cc2)cc1	20µM*	?	?	4%	0%
CCC[C@H](NC(=O)[C@H](CC(C)C)N(C)C(=O)CNC(=O)[C@@H](NC(=O)[C@H](Cc1ccccc1)NC(=O)[C@H](CCCCN)NC(=O)[C@@H](N)CC(=O)O)C(C)C)C(N)=O	-8%	nt	3%	nt	nt
O=[N+]([O-])c1cccc(/C=C/c2ccc3cccc(O)c3n2)c1	4.5µM*	-13%	3.2µM*	-16%	-4%
C=CCOC(=O)c1sc(NC(=O)c2ccc(OC)cc2)nc1C	-13%	3%	6.3µM*	-34%	9%
CC(=O)c1ccc(NC(=O)CSc2cn(CC(=O)N(C(C)C)C(C)C)c3ccccc23)cc1	nt	4%	nt	-26%	nt
Cc1ccccc1C(=O)N1CCN(c2ccc(NC(=S)NC(=O)c3cccs3)cc2)CC1	5.6µM*	?	2.8µM*	?	0%
O=C1CCC=C1C(O)CCc1ccccc1 (stereo not drawn)	-13%	nt	1%	nt	nt
O=C(N/N=C/c1ccc(O)cc1O)c1ccncc1	0%	3%	-23%	?	-1%
CCCN(CC(=O)Nc1cc(Cl)cc(Cl)c1)CC(=O)Nc1ccc(F)c(F)c1F	22µM*	2%[1.53 µM]	?	?	-5%
CNC(=S)Nc1ccc(C)cc1	13%	4%	?	16%	-2%
O=C(N/N=C/c1cccs1)c1cc(-c2ccc(Cl)s2)[nH]n1	7.9µM*	-18%	10µM*	22%	20%
COc1ccc2nc(NC(=O)c3cccc(OCc4c(C)noc4C)c3)sc2c1	?	?	11µM*	?	-5%
CC1O[C@@H](O[C@@H]2C(O)C[C@H](O[C@@H]3C(O)C[C@@H](OC4CC[C@@]5(C)C6CC(O)[C@@]7(C)C(C8=CC(=O)OC8)CC[C@@]7(O)C6CC[C@@H]5C4)OC3C)OC2C)CC(O)[C@H]1O (stereo partly drawn)	-7%	nt	8.9µM*	nt	nt
Cc1ccc(N2CC(NC(=O)c3cccc(Cl)c3)CC2=O)cc1C (stereo not drawn)	nt	1%	nt	10%	nt
COc1cccc2c1Oc1ncccc1N(C(=O)Nc1ccc(F)c(Cl)c1)C2	nt	1%	nt	8%	nt
CSCC[C@H](NC(=O)[C@H](CC(C)C)NC(=O)CNC(=O)[C@H](Cc1ccc(O)cc1)NC(=O)[C@H](Cc1ccccc1)NC(=O)[C@H](CCC(N)=O)NC(=O)[C@H](CCC(N)=O)NC(=O)[C@@H]1CCCN1C(=O)[C@H](CCCCN)NC(=O)[C@@H]1CCCN1C(=O)[C@@H](N)CCCN=C(N)N)C(N)=O	-3%	nt	9%	nt	nt
CCn1c(-c2cccc(Cl)c2)n[nH]c1=S	11µM*	-10%	6.3µM*	1%	-23%
Brc1ccc(/C=N/Nc2ccc3ccccc3n2)cc1	?	7%	7.9µM*	-5%	-3%
CC(=O)NCCn1c(SCC#N)nc2ccccc2c1=O	4%	-22%	0.22µM*	0%	-11%
S=c1[nH]nc(C2CCCCC2)n1Cc1ccccc1	7.1µM*	?	2.5µM*	?	11%
